From PubChem BioAssay (NCATS) come the findings set out here.

Records with an inconclusive call do not appear. Where a call stands in place of a potency, no number is given. Active and inactive are the calls of the source. Calls follow the shape of the dose curve; as a rule, active = well fitted inhibition curve with a large enough effect; inconclusive = small, poorly fitted or top-dose-only effect; inactive = no such curve, though single readings can be large or run the other way.

The target of this assay is Retinaldehyde dehydrogenase 3 (Homo sapiens) (UniProt P47895). Kind of assay: qHTS for Inhibitors of the Aldehyde Dehydrogenase Family (ALDH1A3) Primary screen (AID 2061315). The conditions noted are these: ALDH inhibition qHTS; series mostly up to 56 µM. A general note: qHTS replaces the single test concentration by a dilution series.
Regarding `Cc1ccc(Cn2nc(C(=O)N[C@@H]3C(C)(C)[C@@H]4CC[C@@]3(C)C4)cc2-c2ccc(Cl)c(C)c2)cc1`, the Potency result was “inactive”.
With `COc1ccsc1CNCC[C@@]1(c2ccccn2)CCOC2(CCCC2)C1`, the Potency entry was “inactive”.
For `C=C1CC[C@H]2[C@@H](/C=C(\C)C(=O)[C@@]3(OC(C)=O)C[C@H](C)[C@H](OC(=O)c4ccccc4)[C@@H]3[C@H]1OC(C)=O)C2(C)C` the value was “inactive”; for `COC(=O)[C@@]1(C)C(=O)C=C[C@]2(C)c3c(O)cc(C(C)C)cc3[C@H](O)[C@@H](OC(C)=O)C12` (some centres undefined), “inactive”; for `COC(=O)C12C(=O)C(C)(O)C(=O)C1(C)C(C)=CC1C34CCC(OC3=O)C(C)(CO)C4CCC12C` (centres undefined), “inactive”.
To `CN1C(=O)c2ccccc2NC(=O)[C@]12O[C@@H]2c1ccccc1` belongs “inactive”.
To `C[C@]12CC[C@H](O[C@@H]3O[C@H](CO)[C@@H](O)[C@H](O)[C@H]3O[C@@H]3O[C@H](CO)[C@@H](O)[C@H](O)[C@H]3O)CC1=CC[C@@H]1[C@@H]2CC[C@]2(C)[C@@H](C3=CC(=O)OC3)CC[C@]12O` belongs “inactive”.
Turning to `C[C@]12CCC(=O)C=C1CC[C@@H]1[C@@H]2[C@@H](O)C[C@]2(C)C(=O)CC[C@@H]12`, the Potency entry is “inactive”.
To `CN1C(=O)N(c2ccc(C#N)c(C(F)(F)F)c2)C(=O)[C@@]1(CO)c1ccccc1` belongs “inactive”; to `C[C@]12CC[C@H](OC3OC(CO)C(O)C(O)C3OC3OC(CO)C(O)C(O)C3O)C[C@@H]1CC[C@@H]1C2CC[C@]2(C)[C@@H](C3=CC(=O)OC3)CC[C@]12O` (some centres undefined), “inactive”; to `CC(C)C1(OO)C=C2C(=O)CC3C(C)(C(=O)O)CCCC3(C)C2CC1` (centres undefined), “inactive”.
For `CCC(C)(O)C1(C(=O)O)COC(=O)C1` (centres undefined) the value was “inactive”; for `C/C=C(\C)C(=O)OC1CC2C(CC=C3CC(OC4CC(OC)C(OC5CC(OC)C(OC6OC(C)C(OC7OC(CO)C(O)C(O)C7O)C(OC)C6O)C(C)O5)C(C)O4)CCC32C)C2(O)CCC(C(C)=O)C12C` (centres undefined), “inactive”.
To `CC[C@@H]1C[C@H]2CC[C@H](O2)[C@H](C)C(=O)O[C@@H](C)C[C@@H]2CC[C@@H](O2)[C@@H](C)C(=O)O[C@H](C)C[C@H]2CC[C@H](O2)[C@H](C)C(=O)O[C@@H](C)C[C@@H]2CC[C@@H](O2)[C@@H](C)C(=O)O1` belongs “inactive”; to `C=C(C)[C@@]12O[C@@H]1[C@@]1(C)C(=C[C@H]2O)CC[C@@H](O)[C@@H]1C`, “inactive”; to `CCC1C2CC3C4N(C)c5ccccc5C45CC(C2C5O)N3C1O` (centres undefined), “inactive”.
As to `C=C1C2(C)CC3C(C)(O)C4=CC(=O)OC(C)(C)C4=CCC3(C)C13C(=O)OC(C)C3(O)C2=O` (centres undefined), the Potency result is “inactive”.
For `CC(=O)C1CCC2C3CCC4C[C@@H](O)CCC4(C)C3CCC12C` (some centres undefined) the value was “inactive”; for `CC(C)[C@H](NC(=O)c1nn(Cc2ccc(F)cc2)c2ccccc12)C(N)=O`, “inactive”; for `CO[C@@H]1[C@@H](O)[C@@H](O[C@H]2CC[C@]3(C=O)C4CC[C@]5(C)[C@@H](C6=CC(=O)OC6)CC[C@]5(O)[C@@H]4CC[C@H]3C2)O[C@@H](C)[C@H]1O[C@@H]1O[C@H](CO[C@@H]2O[C@H](CO)[C@@H](O)[C@H](O)[C@H]2O)[C@@H](O)[C@H](O)[C@H]1O` (some centres undefined), “inactive”.
Regarding `CCC1(O)CCC2C3CCC4=CC(=O)CCC4C3CCC21CC` (centres undefined), the Potency result was “inactive”.
To `CC12CCC3C(C1)c1c(cc(O)c(C(=O)c4ccccc4)c1OC3(C)C)O2` (centres undefined) belongs “inactive”.
To `CC1=CC2/C=C(\C)CCC(O)C3OC(C)(C)OC3CC(=O)OC23C(=O)NC(CC(C)C)C3C1C` (centres undefined) belongs “inactive”.
Turning to `CCOC(=O)NC(C)(C)Cc1ccc(Cl)cc1`, the Potency result is “inactive”.
For `C[C@]12CC[C@H](O)CC1=CC[C@@H]1C2CC[C@]2(C)[C@@H](C3=CC(=O)OC3)CC[C@]12O` (some centres undefined) the value was “inactive”.
For `C/C=C(\C)C(=O)OC1C(C)OC(OC2C(C)OC(OC3CCC4(C)C(=CCC5C4CCC4(C)C(C(C)OC6OC(COC7OC(CO)C(O)C(O)C7O)C(O)C(O)C6O)CCC54O)C3)CC2OC)C(O)C1OC` (centres undefined) the value was “inactive”; for `C=C(C)[C@H]1O[C@H]2CC[C@@]3(C)[C@@](O)(CC[C@H]4[C@@H]5OC(C)(C)[C@H]6C[C@@H]7C(=C)Cc8c(Cl)cc9[nH]c(c5c9c8[C@@]76O)[C@@]43C)[C@]23O[C@@H]3[C@H]1O`, “inactive”; for `CCCN(CCC)CCc1ccc(OC)c(OCCc2ccccc2)c1`, “inactive”.
For the molecule `C=C1[C@@H]2CC[C@@]3(C)[C@H](c4ccoc4)OC(=O)C[C@]13O[C@H]1CC(=O)C(C)(C)[C@H](C(OC(C)=O)C(=O)OC)[C@]12C` (some centres undefined), the Potency entry was “inactive”.
For `CN1[C@H]2C[C@H](OC(=O)[C@H](CO)c3ccccc3)C[C@@H]1[C@@H](O)C2` the value was “inactive”.
For `C[C@H](Nc1ncnc2nc[nH]c12)c1nc2ccc(F)cc2c(=O)n1-c1ccccc1` the value was “inactive”.
Take `Cc1sc2c(c1C)C(c1ccc(Cl)cc1)=NC(CC(=O)OC(C)(C)C)c1nnc(C)n1-2` (centres undefined): the Potency result is “inactive”.
Consider `CC(C)(O)[C@H]1O[C@H]2CC[C@@]3(C)[C@@](O)(CC[C@H]4Cc5c([nH]c6ccccc56)[C@@]43C)C2=CC1=O`, for which the Potency entry was “inactive”.
For `Fc1cc(F)c2c(c1)[C@H]1C=CC[C@H]1C(c1cccnc1)N2` (some centres undefined) the value was “inactive”; for `CC[C@H]1CN2CC[C@H]1C[C@@H]2[C@@H](O)c1ccnc2ccc(OC)cc12`, “inactive”; for `COC1=CC(=O)O[C@@H](/C=C/c2ccccc2)C1`, “inactive”.
To `CNC(=O)c1cc(C#N)cc(C)c1NC(=O)c1cc(Br)nn1-c1ncccc1Cl` belongs “inactive”; to `CC(=O)OC1CC(O)C(C)(C)C2CC(OC(C)=O)C3(C)C(CCC4(C)C(c5ccoc5)C(=O)C5OC543)C12C` (centres undefined), “inactive”; to `CCCCCn1cc(C(=O)c2cccc3ccccc23)c2ccccc21`, “inactive”.
